Screening results as filed in PubChem.
Only some compounds are listed: those with a hit (about 13% of all), similar ones and a draw of the others.
USP10 block: inhibitors of human USP10 deubiquitinase. Q14694. purified USP10, Ub-rhodamine fluorescence, 60 min. inhibition, % at 20 µM. actives 1.1% (n = 47,000)
Target sequence (Q14694 whole entry, looked up): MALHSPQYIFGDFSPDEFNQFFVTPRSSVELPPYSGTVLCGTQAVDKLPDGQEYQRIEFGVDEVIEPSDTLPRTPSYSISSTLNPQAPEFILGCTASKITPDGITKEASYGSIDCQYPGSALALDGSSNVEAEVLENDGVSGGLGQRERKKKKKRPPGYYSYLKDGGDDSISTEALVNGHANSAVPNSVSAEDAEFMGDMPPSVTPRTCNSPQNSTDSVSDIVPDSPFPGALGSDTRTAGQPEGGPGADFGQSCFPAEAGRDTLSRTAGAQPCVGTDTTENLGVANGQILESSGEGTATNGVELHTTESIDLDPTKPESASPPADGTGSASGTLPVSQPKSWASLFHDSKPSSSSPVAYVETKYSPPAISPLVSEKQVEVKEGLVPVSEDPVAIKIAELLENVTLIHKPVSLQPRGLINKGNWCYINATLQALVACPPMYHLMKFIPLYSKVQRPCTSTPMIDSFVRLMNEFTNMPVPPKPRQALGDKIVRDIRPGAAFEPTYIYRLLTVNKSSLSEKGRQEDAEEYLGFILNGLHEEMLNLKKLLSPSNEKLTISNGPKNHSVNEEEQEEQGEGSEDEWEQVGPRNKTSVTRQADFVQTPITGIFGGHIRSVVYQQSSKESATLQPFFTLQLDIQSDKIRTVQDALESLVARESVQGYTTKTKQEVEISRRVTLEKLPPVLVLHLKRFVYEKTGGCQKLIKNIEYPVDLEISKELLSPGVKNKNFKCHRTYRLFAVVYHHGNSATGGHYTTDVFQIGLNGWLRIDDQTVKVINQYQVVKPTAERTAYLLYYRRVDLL
USP28 inh: blocks human USP28 ubiquitin-rhodamine cleavage | Q96RU2 | purified USP28, Ub-rhodamine cleavage fluorescence, 30 min | inhibition, % at 25 µM | actives 3% (n = 47,000)
USP8 block: inhibitors of human USP8 deubiquitinase; P40818; purified USP8, Ub-rhodamine cleavage fluorescence, 30 min; inhibition, % at 20 µM; actives 4.2% (n = 47,000); AID 1645853
USP30 block: human USP30 deubiquitinase inhibition; purified USP30, Ub-rhodamine cleavage fluorescence; inhibition, % at 25 µM; AID 1645860; Q70CQ3; actives 5.3% (n = 47,000)
USP17 block: human USP17-like deubiquitinase inhibition | purified USP17, Ub-rhodamine cleavage fluorescence, 3 h | inhibition, % at 50 µM | actives 6.5% (n = 47,000) | AID 1645855
Hits are given with their value; 0 = inactive; - = no result given. No stated cut-off is given here; in the data, active means inhibition above about 30%; inactive means the rest.

SMILES	USP10 block	USP28 inh	USP8 block	USP30 block	USP17 block
c1ccc(-c2nc(-c3nnn(-c4ccccc4)c3-c3ccncc3)no2)cc1	0	0	0	0	51
COc1ccccc1NC(=O)c1ccc(S(=O)(=O)N(C)Cc2ccccc2)cc1	0	0	0	34	0
Cc1ccccc1NC(=O)Cn1cncc(-c2nc(-c3ccccc3)cs2)c1=O	0	0	0	0	60.2
CC(=O)Nc1ccc(S(=O)(=O)NCC(=O)Nc2cccc(C(C)=O)c2)cc1	0	0	0	0	0
Cc1c(-c2noc(-c3cccnc3)n2)nnn1-c1ccccc1	0	0	0	0	0
Cc1ccc(S(=O)(=O)N(C)C)cc1NC(=O)Cc1ccc(Cl)c(Cl)c1	0	93	0	0	0
Cc1nn(-c2cccc(F)c2)c2c1C(C(=O)c1ccc3c(c1)OCO3)CC(=O)N2 (stereo not drawn)	0	0	0	0	-
CCOC(=O)N1CCC(NCc2c(C(=O)O)n(Cc3ccc(C)cc3)c3ccccc23)CC1	0	0	0	0	0
CC(C)(C)C1CCC2(CC1)N=C(N)Nc1nc3ccccc3n12 (stereo not drawn)	0	0	0	0	0
COc1ccccc1-c1nc(-c2cn(-c3ccccc3)nn2)no1	0	0	0	0	0
CCc1nn2c(S(=O)(=O)N3CCN(c4ccccc4)CC3)c(C)nc2s1	0	0	0	39	0
CC(=O)Nc1ccc(NC(=O)c2ccc3c(c2)CC(c2ccccc2)OC3=O)cc1 (stereo not drawn)	0	0	34	0	0
CCOc1ccc(C(=O)N2CCC(c3nc(C)ncc3-c3cc(C)no3)CC2)o1	0	0	0	36	0
COc1ccc(C2CC(=O)N(CC(=O)Nc3ccc(NC(C)=O)cc3)c3ccccc3S2)cc1OC (stereo not drawn)	0	-	0	-	37
COc1ccc([C@@H]2C[C@H]3NC(=O)CCC[C@@H]3N2C(=O)c2ccccn2)cc1	0	0	0	0	0
O=C(O)Cc1ccccc1C(=O)Nc1ccc2c(c1)CCC2	0	0	0	0	0
COc1cc(C(=O)NCc2ccc(-c3nc4cnccc4o3)cc2)cc(OC)c1OC	0	0	0	0	0
CC(C)(C)c1ccc(NC(=O)CCn2ccc(=O)[nH]c2=O)cc1	0	0	0	40	0
COc1ccccc1CNC(=O)C1CC(=O)N(c2ccc3oc(C)nc3c2)C1 (stereo not drawn)	0	0	0	0	0
CCN1CC[C@@]2(C(=O)Nc3ccccc3)CCN(C(=O)COC)CC[C@@H]12	0	0	0	0	0
Cc1ccccc1N1CC(c2nnc(NC(=O)Cc3ccc(Cl)cc3)s2)CC1=O (stereo not drawn)	0	0	0	0	0
CCc1ccc(-c2nc(SC(C)C(=O)NC3CCCc4ccccc43)n[nH]2)cc1 (stereo not drawn)	0	0	0	40	48
O=C(NC1CCCCC1)c1nc(Cn2cnc3ccccc3c2=O)no1	0	0	0	0	0
O=C(Cn1ncc2c(=O)oc3ccccc3c21)NCc1ccc2c(c1)OCO2	0	0	42	0	0
CC(NC(=O)c1ccccn1)c1nc2ccccc2[nH]1 (stereo not drawn)	0	0	0	0	0
SMILES	USP10 block	USP28 inh	USP8 block	USP30 block	USP17 block
Cc1ccc(CNc2cc(-n3cccn3)ncn2)cc1	0	31	0	0	0
CC(C)CCn1c(=O)c2ccccc2n2c(CCC(=O)NCC3CCCO3)nnc12 (stereo not drawn)	0	0	0	0	0
O=C(O)c1nn(Cc2cc(F)cc3c2OC(c2ccccc2)OC3)c(=O)c2ccccc12 (stereo not drawn)	0	0	0	0	0
CC1=C(C(=O)Nc2ccc(Cl)cc2)C(c2cccnc2)n2ncnc2N1 (stereo not drawn)	0	0	0	0	0
Cc1ccc(S(=O)(=O)NCCn2c(N)c(C#N)c3nc4ccccc4nc32)cc1	0	0	65	0	40
COc1c(C)c(OC(=O)c2c(C)c(C)c(OC(=O)c3c(C)c(C)c(O)c(C)c3O)c(C)c2OC)c(C)c(C)c1C(=O)O	66	70	0	54	51
CCN(CC)c1ccc(C(=O)CN2CCC(S(=O)(=O)c3ccc(-c4cccs4)cc3)CC2)cc1	0	0	0	0	0
Cc1ccc(Cn2cnc3c(nnn3-c3cccc(F)c3)c2=O)cc1	0	0	42	0	47
COc1ccc(NC2c3ccccc3C(=O)N2c2ccccn2)cc1 (stereo not drawn)	0	0	82.7	0	57.4
Cc1ccc(-n2c(SCc3ccc(C#N)cc3)nnc2-c2ccccn2)cc1	0	0	0	38	0
